These results are taken from PubChem BioAssay AID893 (National Center for Advancing Translational Sciences (NCATS), 2007).

Hit rate of the full screen: of about 75,000 compounds, about 5,700 (7.6%) were called active. Entries that show only a call come without a potency. About 7% were inconclusive and are not listed. Calls come from the whole dose curve; as a rule, active = well fitted inhibition curve with a large enough effect; inconclusive = small, poorly fitted or top-dose-only effect; inactive = no such curve, though single readings can be large or run the other way. For the sample, actives were picked, then their nearest neighbours and some compounds at random.
Potency is the fitted concentration of half-maximal effect.

The target of this assay is 3-hydroxyacyl-CoA dehydrogenase type-2 (Homo sapiens) (UniProt Q99714). Nature of the assay: qHTS Assay for Inhibitors of HSD17B4, hydroxysteroid (17-beta) dehydrogenase 4.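 Note: the protocol describes HADH2 (HSD17B10) and not the HSD17B4 of the title; nearly all actives have a fitted effect of over 70% in size.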 Conditions: recombinant HSD17B10, NADH fluorescence kinetic; series mostly up to 57.1 µM. The method in brief:
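20 nM HADH2, pH 9.0 Tris/Tween; cpd preinc 15 min RT; start w/ 1 mM NAD+ + 90 uM b-hydroxybutyryl-CoA; kinetic fluor ex360/em450 q30s x 4 min; delta last-first.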
(In general: In qHTS, concentration-response curves come from the screen itself.)
Turning to `Cc1ccc(S(=O)(=O)NCC(=O)N(CC(=O)NC2CCCCC2)Cc2ccco2)cc1`, the Potency result was “inactive”.
The same measure, in the same setting: to `CC1=C(C(=O)Nc2ccc(Cl)cc2)C(c2ccco2)NC(=O)N1` (configuration not stated) belongs “inactive”.
On the same count and under the same terms, to `O=C1C(c2[nH]c3ccccc3c2O)=Nc2ccccc21` belongs 31.6 µM (active); to `O=C(CSc1nc2ccccc2o1)N1CCN(c2ccc(Cl)cc2)CC1`, “inactive”.
The same measure, in the same setting: to `CCCC[C@H]1C(=O)N(c2ccccc2)N(c2ccc(O)cc2)C1=O` belongs “inactive”; to `CCc1c(C)sc(NC(=O)OC)c1C(=O)N1CCOCC1`, “inactive”.
Turning to `CSC1=NCCN1C(=O)c1ccc(S(=O)(=O)N2CCOCC2)cc1`, the Potency result is “inactive”.
On the same count and under the same terms, to `COc1ccc2c(c1OC)C(=O)N(c1ncn[nH]1)C2` belongs 31.6 µM (active); to `CCC(C)(C)N=C(NC#N)Nc1cccnc1`, “inactive”.
Still for that read-out and setting: in the case of `O=C(CSc1nnc(-c2cccs2)n1-c1ccccc1)NCc1ccco1` it was “inactive”.
With `O=C1c2oc3ccccc3c(=O)c2C(c2cccc(O)c2)N1c1ccccn1` (configuration not stated), the Potency result is “inactive”.
Turning to `CCOC(=O)[C@]1(C(/C=C/c2ccco2)NC(=O)OC)CCCC1=O` (some centres not stated), the activity change, negative = inhibition was -2.18% [at 11.4 µM] (inactive).
For `COc1ccc(CCC(=O)c2c(O)cc(OC3OC(CO)C(O)C(O)C3O[C@@H]3OC(C)C(O)C(O)C3O)cc2O)cc1O` (some centres not stated), the Potency result is “inactive”.
On to `CCc1nc(Nc2ccc3nccnc3c2)c2oc3ccccc3c2n1`, for which the Potency was 12.6 µM (active).
The same measure, in the same setting: to `COc1ccc(NC(=O)c2cccc(NC(=O)c3ccco3)c2)c(OC)c1` belongs “inactive”; to `c1ccc(CCC2=NCCn3cccc32)cc1`, “inactive”; to `Cn1c(=NC(=O)CSCC(=O)N2CCCCC2)sc2ccccc21`, “inactive”.
As to `Cc1ccc2c(CSc3nncs3)cc(=O)oc2c1`, the Potency was 12.6 µM (active).
Still for that read-out and setting: to `CCCc1[nH]nc2c1C(c1ccc(Br)s1)C(C#N)=C(N)O2` (configuration not stated) belongs 20 µM (active).
Same read-out and setting: in the case of `CCOc1ccc(N=C2SC(C(=O)O)CC(=O)N2C)cc1` (configuration not stated) it was “inactive”; in that of `CCC[C@@H]1C[C@@]1(CCC)C(NS(=O)(=O)c1cccc2cccnc12)c1ccc(Cl)cc1` (some centres not stated), “inactive”.
Take `O=C(OCC(COC(=O)c1ccccc1)(COC(=O)c1ccccc1)COC(=O)c1ccccc1)c1ccccc1`: the Potency result is “inactive”.
For the compound `Oc1c(CN2CCOCC2)ccc(CN2CCOCC2)c1O`, the activity change, negative = inhibition is -11.5% [at 11.4 µM] (inactive).
With `O=C(CSc1nc(-c2ccco2)cc(C(F)(F)F)n1)NCc1cccs1`, the Potency entry is “inactive”.
On the same count and under the same terms, to `COc1ccccc1CNc1ncnc2ccc(-c3ccc4c(c3)OCO4)cc12` belongs 31.6 µM (active); to `Fc1ccc2nc(N3CCCCC3)sc2c1`, “inactive”.
On the same count and under the same terms, in the case of `COc1ccc(-c2nnco2)cc1OC` it was “inactive”.
Consider `CN(c1ccc(C(=O)NCCC2=CCCCC2)cc1)S(C)(=O)=O`, for which the Potency result is “inactive”.
As to `COC(=O)c1ccc(NC(=O)CSc2nnc(-c3ccncc3)n2C)cc1`, the Potency result is “inactive”.
As for `O=C(Nc1nncs1)c1ccccc1NS(=O)(=O)c1cccs1`, the Potency is 25.1 µM (active).
The same measure, in the same setting: in the case of `CNC(=O)CSc1nnc(CCc2ccccc2)n1-c1ccccc1` it was “inactive”.
On the same count and under the same terms, to `O=C(O)C1=CCCN(CCON=C(c2ccccc2)c2ccccc2)C1` belongs “inactive”; to `CCOC(=O)c1cc2occc2n1CC(=O)NC1CCC(C)CC1` (configuration not stated), “inactive”.
On the same count and under the same terms, in the case of `COc1cccc(N(C(=O)c2ccn[nH]2)C2(C(=O)Nc3c(C)cccc3C)CCCCC2)c1` it was “inactive”.
For the compound `CC(C)[C@H]1CC[C@@H](C)C[C@H]1O`, the Potency result was “inactive”.
The same measure, in the same setting: in the case of `CC1(C)CC(=O)C(C=NCCC2=CCCCC2)=C(O)C1` it was 31.6 µM (active).
The same measure, in the same setting: to `CC1=C(C(=O)OCc2ccccc2)C(c2ccc(C(F)(F)F)cc2)NC(=O)N1CCCCCC(=O)O` (configuration not stated) belongs “inactive”.
The same measure, in the same setting: in the case of `Oc1cc2c(cc1O)CN(C(=S)NCCc1ccc(Cl)cc1)CCC2` it was 15.8 µM (active).
For the compound `c1ccc(CSCCc2ccncc2)cc1`, the activity change, negative = inhibition is 1.7% [at 11.4 µM] (inactive).
On to `O=c1cc(CSc2ccc(Cl)cc2)nc(N2CCOCC2)[nH]1`, for which the Potency entry is “inactive”.
As to `COCCNCCOCCOc1cccc(OC)c1`, the Potency entry was “inactive”.
The same measure, in the same setting: to `Cc1cc(Nc2cccc(F)c2)n2ncnc2n1` belongs “inactive”; to `c1ccc(-n2nnnc2N2CCOCC2)cc1`, “inactive”.
Still for that read-out and setting: to `O=C(Nc1ccccc1F)C1C2C=CC3(O2)C1C(=O)N(c1cccnc1)C3C(=O)NC1CCCCC1` (configuration not stated) belongs “inactive”; to `CCOc1ccc2[nH]c(=O)c(CN(CCCO)C(C)=O)cc2c1`, 31.6 µM (active); to `CC1(C)CC(=O)C=C(NCCCN2CCCC2=O)C1`, “inactive”.
Still for that read-out and setting: to `CCOC(=O)c1cc2n(c1N)-c1ccccc1C2=O` belongs “inactive”; to `O=C(NCCCN1CCN(C2CCCCC2)CC1)Nc1ccccc1C(F)(F)F`, “inactive”; to `COc1ccc(C(=O)N2CCC(C(=O)Nc3cccc(C)c3)CC2)cc1OC`, “inactive”.
As to `CC(C)c1ccc2c([Si](C)(C)C)c3c(nc2c1)-c1cccc(=O)n1C3`, the Potency entry was “inactive”.
Still for that read-out and setting: to `COc1ccc(C(=O)Nc2ccc3c(c2)OCO3)cc1OC` belongs “inactive”; to `O=C(COC(=O)c1ccccc1C(=O)c1ccccc1)c1ccco1`, “inactive”; to `COCCn1c(-c2ccc(OC)c(OC)c2)nc2ccccc21`, 25.1 µM (active).
Still for that read-out and setting: to `O=C(COC(=O)c1ccc(Oc2ccccc2)cc1)Nc1nnc(-c2ccccc2)o1` belongs “inactive”; to `C#CCNc1nc(C(C)C)nc2c1nnn2Cc1ccccc1F`, “inactive”; to `C=C1C([C@@]2(C)C(OC(C)=O)CC(=O)O[C@@](C)(COC(C)=O)C2CC(=O)OC)C(OC=O)C(OC(=O)C(O)C(C)CC)[C@]2(C)C(c3ccoc3)CC(=O)C12O` (some centres not stated), “inactive”.
Take `Cc1nn2c3cc(N4CCOCC4)ccc3nc2c2ccccc12`: the Potency entry was “inactive”.
On the same count and under the same terms, in the case of `O=c1[nH]c(-c2cccs2)nc2ccccc12` it was “inactive”; in that of `O=C(CSc1nnc(-c2ccccn2)n1-c1ccccc1)Nc1ccc2c(c1)OCO2`, “inactive”; in that of `COCCn1c(=O)c(-c2cccs2)nc2cncnc21`, 25.1 µM (active).
The same measure, in the same setting: in the case of `c1ccc(-n2ncc(-c3nn[nH]n3)n2)cc1` it was 31.6 µM (active).
On the same count and under the same terms, in the case of `CC(C)=CC1C(C(=O)O)C1(C)C` (configuration not stated) it was “inactive”; in that of `COc1ccc(-n2c(SC)nc(O)cc2=O)cc1`, “inactive”.
Regarding `Cc1nc2c(c(=O)n1Cc1ccco1)c1nc3ccccc3nc1n2Cc1ccccc1`, the Potency was 25.1 µM (active).
On the same count and under the same terms, to `CCCCC/C=C/C=C/C=O` belongs “inactive”; to `COc1ccccc1-c1nnc(SCC(=O)Nc2cc(C)on2)o1`, “inactive”.
On the same count and under the same terms, to `Cc1occc1C(=O)Nc1nnc(-c2ccncc2)s1` belongs 31.6 µM (active); to `CC(=O)N(CN1C(=O)C2CC=CCC2C1=O)c1cccc(Cl)c1` (configuration not stated), “inactive”; to `CC(=O)Nn1cc2c(=O)n(C)c(=O)n(C)c2c1`, “inactive”.
`COc1ccc2[nH]c(=O)c(CN(CC3CCCO3)C(=O)Nc3ccccc3)cc2c1` (configuration not stated): the Potency was 25.1 µM (active).
The same measure, in the same setting: in the case of `COCCN(CC(=O)Nc1ccccc1C)S(=O)(=O)c1ccc(S(=O)(=O)N2CCCC2)cc1` it was “inactive”; in that of `CC(C)(C)Nc1c(N)c(=O)oc2ccccc12`, “inactive”; in that of `CC(C)CCn1c(CN(C)Cc2ccccc2)nc2c1c(=O)n(C)c(=O)n2C`, “inactive”.
Still for that read-out and setting: in the case of `Cc1cc(C)c2c(n1)nn1c(N3CCN(c4cccc(Cl)c4)CC3)cc(C)nc21` it was 3.16 µM (active); in that of `COc1cccc(NC(=O)C(C)Oc2ccccc2)c1` (configuration not stated), “inactive”.
For the compound `Oc1ccccc1CNCc1ccccc1O`, the activity change, negative = inhibition is -0.327% [at 11.4 µM] (inactive).
Same read-out and setting: to `O=C(O)c1ccc(C(=O)O)c2c(C(=O)O)ccc(C(=O)O)c12` belongs -1.54% [at 11.4 µM] (inactive).
Regarding `C=C(C)Cn1c(N2CCN(CC)CC2)nc2c1c(=O)[nH]c(=O)n2C`, the Potency entry was “inactive”.
Same read-out and setting: in the case of `COCCCNC(=O)c1ccc(CNS(=O)(=O)c2ccc(NC(C)=O)cc2)cc1` it was “inactive”; in that of `Cc1cc(C)n(-c2nc(SCC(=O)N3CCCC3)c3c4c(sc3n2)CCCC4)n1`, “inactive”; in that of `O=S1(=O)CCN2C(=N1)SC1=C2CCN(Cc2ccccc2)C1`, “inactive”.
On the same count and under the same terms, to `Cc1nc2cnc(N3CCNCC3)nc2n(Cc2ccc(F)cc2)c1=O` belongs 25.1 µM (active); to `CC(=O)c1cccc(NC(=O)c2ccncc2)c1`, “inactive”.
Still for that read-out and setting: to `COc1cccc(Nc2ncc3ncc(=O)n(C4CC4)c3n2)c1` belongs “inactive”; to `COc1ccc(OCC(=O)N2CCOCC2)cc1`, “inactive”.
On to `CCOC(=O)CC1=CC(=O)Nc2ccccc2N1`, for which the Potency entry was “inactive”.
With `COc1cc(-c2nnc(Cn3cc(C(F)(F)F)ccc3=O)o2)cc(OC)c1OC`, the Potency result is “inactive”.
The same measure, in the same setting: to `CC(=O)Nc1ccc(-c2cn3cccnc3n2)cc1` belongs 10 µM (active); to `Cc1nc2nc(COc3ccccc3)[nH]n2c(=O)c1Cc1ccccc1`, “inactive”; to `CC(=O)Oc1c2c(c3c(c1CC=C(C)C)O[C@@]14C(=CC5CC1C(C)(C)OC4(C/C=C(\C)C(=O)O)C5=O)C3=O)OC(C)(CCC=C(C)C)C=C2` (some centres not stated), 20 µM (active).
On the same count and under the same terms, in the case of `CCCc1nc2ccccc2c(=O)n1NC(=O)c1c(O)c2ccccc2[nH]c1=O` it was “inactive”; in that of `CCS(=O)(=O)N1CCCC(C(=O)NCc2ccc(C)cc2)C1` (configuration not stated), “inactive”; in that of `CCCCNC(=O)CSc1nccn1Cc1ccccc1`, “inactive”.
Still for that read-out and setting: to `O=C(CN(CC1CCCO1)C(=O)CNS(=O)(=O)c1ccccc1)NCc1ccccc1` (configuration not stated) belongs “inactive”; to `O=C(O)c1ccc(Cl)c(S(=O)(=O)Nc2ccccc2Cl)c1`, “inactive”; to `CC(=O)Nc1cc(C(=O)O)ccc1S(=O)(=O)c1ccc(Cl)cc1`, “inactive”.
With `O=C(CN1C(=O)CCS(=O)(=O)c2ccccc21)NCc1ccc(F)cc1`, the Potency result is “inactive”.
Same read-out and setting: to `Cc1cc(C)nc(N2CCN(c3ncnc4c3oc3ccccc34)CC2)n1` belongs “inactive”; to `COCCn1c(=O)c(CCc2ccccc2)nc2cncnc21`, “inactive”; to `COc1cccc(C(=O)c2cc3ccc(O)cc3oc2=O)c1`, “inactive”.
Still for that read-out and setting: to `CC(C)C1N=C2c3ccccc3N=C(SCC(=O)c3ccc(O)c(O)c3)N2C1=O` (configuration not stated) belongs “inactive”; to `Nc1nc2c(nc(Cl)n2C2OC(CO)C(O)C2O)c(=O)[nH]1` (configuration not stated), “inactive”.
